Results as given in the supplement of paper PMC10849652.
Targets with a hit are over-represented here; the source holds about 7,900 in all. About 0.6% of all pairs of compound and target were hits.

Experiments:
Experiment in all cases: log2 fold change, soluble protein after heating vs DMSO (PISA); higher = thermal stabilisation; K562 cells, 10 uM, 30 min; active = over 0.2 and 3.5 SD of the protein, either way, in both replicates (recomputed)
[1] = compound: CC1=C(C=C(C=C1)NC(=O)C2=CC(=CC=C2)C(C)(C)C#N)NC3=CC4=C(C=C3)N=CN(C4=O)C
How it was run: (§1)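 Quantification of soluble protein used TMTpro 16plex LC-MS/MS, with channel sums equalised. Samples were the supernatant after 21,000xg for 90 min of pooled aliquots from K562 cells (2×10^6 cells/mL) treated with 10 μM compound for 30 min, heated for 3 min over 48°C-58°C, and extracted in PBS with 0.5% NP-40 at 4°C. Values, from duplicates, describe thermal stability against control samples on a log2 fold-change scale.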

[2] = compound: CC1=C(C=C(C=C1)NC(=O)C2=CC(=CC=C2)N(C)C)NC(=O)C3=CC=C(C=C3)O
How it was run: as §1

[3] = compound: CC1=CC=C(C=C1)SC2=C3C=C(SC3=CN=C2)C(=O)N
How it was run: as §1

[4] = compound: CC1=NC(=CC=C1)C2=C(N=C(N2)C(C)(C)C)C3=CC4=NC=CN=C4C=C3
How it was run: as §1

[5] = compound: CCCCN(Cc1ccc(C(=O)NO)cc1)C(=O)Nc1ccccc1 [Nexturastat A]
How it was run: as §1

[6] = compound: CCCS(=O)(=O)Nc1ccc(F)c(C(=O)c2c[nH]c3ncc(-c4ccc(Cl)cc4)cc23)c1F [vemurafenib]
How it was run: as §1

[7] = compound: CCCS(=O)(=O)Nc1ccc(F)c(C(=O)c2c[nH]c3ncc(Cl)cc23)c1F
How it was run: as §1

[8] = compound: CCCc1cc(C)[nH]c(=O)c1CNC(=O)c1cc(-c2ccnc(N3CCN(C)CC3)c2)cc2c1cnn2C(C)C
How it was run: as §1

[9] = compound: CCN(CC)Cc1ccc2cc(COC(=O)Nc3ccc(C(=O)NO)cc3)ccc2c1 [givinostat]
How it was run: as §1

[10] = compound: CCN(CCCOc1ccc2c(Nc3cc(CC(=O)Nc4cccc(F)c4)[nH]n3)ncnc2c1)CCOP(=O)(O)O [barasertib]
How it was run: as §1

Measured: log2 fold change

NCAPH (UniProt Q15003)
Sequence of UniProt Q15003 (Q15003 whole entry, looked up): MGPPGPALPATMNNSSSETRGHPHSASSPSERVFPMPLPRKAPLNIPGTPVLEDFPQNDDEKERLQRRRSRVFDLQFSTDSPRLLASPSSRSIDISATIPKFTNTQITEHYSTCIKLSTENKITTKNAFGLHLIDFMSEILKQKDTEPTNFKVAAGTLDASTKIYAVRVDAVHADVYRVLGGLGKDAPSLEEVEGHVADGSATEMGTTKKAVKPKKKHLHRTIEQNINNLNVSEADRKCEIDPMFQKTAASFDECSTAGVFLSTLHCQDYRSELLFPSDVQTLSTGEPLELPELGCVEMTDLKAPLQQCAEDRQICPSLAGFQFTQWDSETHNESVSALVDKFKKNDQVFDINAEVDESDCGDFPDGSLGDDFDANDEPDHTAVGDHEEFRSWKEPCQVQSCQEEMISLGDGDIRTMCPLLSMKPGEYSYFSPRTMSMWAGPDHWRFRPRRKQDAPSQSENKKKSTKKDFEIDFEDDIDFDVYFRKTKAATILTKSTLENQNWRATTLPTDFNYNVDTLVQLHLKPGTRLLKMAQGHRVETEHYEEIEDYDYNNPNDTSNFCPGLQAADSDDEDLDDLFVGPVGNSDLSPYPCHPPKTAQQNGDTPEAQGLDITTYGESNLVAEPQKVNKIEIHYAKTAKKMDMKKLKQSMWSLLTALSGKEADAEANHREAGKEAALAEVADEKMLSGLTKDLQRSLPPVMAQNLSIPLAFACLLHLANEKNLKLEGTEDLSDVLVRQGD
inactive: [1] 0.02 | [2] -0.091 | [3] 0.013 | [4] 0.012 | [5] 0.09 | [6] 0.068 | [7] 0.065 | [8] 0.067 | [9] 0.238 | [10] 0.042

NOP53 (UniProt Q9NZM5)
inactive: [1] -0.052 | [2] 0.005 | [3] -0.073 | [4] -0.163 | [5] 0.264 | [6] -0.154 | [7] -0.147 | [8] 0.204 | [9] 0.048 | [10] -0.105

MRPS16 (UniProt Q9Y3D3)
inactive: [1] 0.055 | [2] -0.052 | [3] 0.006 | [4] 0.132 | [5] 0.124 | [6] -0.014 | [7] 0.062 | [8] 0.032 | [9] 0.031 | [10] -0.084

NAA11 (UniProt Q9BSU3)
inactive: [1] -0.375 | [2] 0.006 | [3] 0.06 | [4] 0.021 | [5] -0.016 | [6] 0.145 | [7] -0.067 | [8] 0.047 | [9] 0 | [10] -0.027

MRPL50 (UniProt Q8N5N7)
inactive: [1] -0.09 | [2] -0.04 | [3] 0.175 | [4] -0.031 | [5] 0.208 | [6] 0.034 | [7] 0.244 | [8] -0.058 | [9] 0.05 | [10] -0.057

NISCH (UniProt Q9Y2I1)
inactive: [1] 0.009 | [2] -0.07 | [3] -0.054 | [4] -0.018 | [5] 0.094 | [6] 0.055 | [7] 0.116 | [8] -0.077 | [9] 0.032 | [10] 0.075

MSH2 (UniProt P43246)
inactive: [1] 0.038 | [2] -0.067 | [3] 0.017 | [4] 0.066 | [5] -0.018 | [6] 0.069 | [7] 0.08 | [8] 0.019 | [9] 0.083 | [10] 0.057

NAP1L1 (UniProt P55209)
inactive: [1] 0.042 | [2] 0.005 | [3] -0.002 | [4] 0.035 | [5] -0.003 | [6] 0.04 | [7] 0.011 | [8] 0.028 | [9] -0.08 | [10] 0.061

MT-ND4 (UniProt P03905)
inactive: [1] -0.064 | [2] 0.067 | [3] 0.015 | [4] 0.048 | [5] -0.155 | [6] 0.004 | [7] 0.016 | [8] 0.014 | [9] 0.058 | [10] 0.156

NOLC1 isoform 2 (UniProt Q14978)
Sequence of UniProt Q14978 (Q14978 whole entry, looked up): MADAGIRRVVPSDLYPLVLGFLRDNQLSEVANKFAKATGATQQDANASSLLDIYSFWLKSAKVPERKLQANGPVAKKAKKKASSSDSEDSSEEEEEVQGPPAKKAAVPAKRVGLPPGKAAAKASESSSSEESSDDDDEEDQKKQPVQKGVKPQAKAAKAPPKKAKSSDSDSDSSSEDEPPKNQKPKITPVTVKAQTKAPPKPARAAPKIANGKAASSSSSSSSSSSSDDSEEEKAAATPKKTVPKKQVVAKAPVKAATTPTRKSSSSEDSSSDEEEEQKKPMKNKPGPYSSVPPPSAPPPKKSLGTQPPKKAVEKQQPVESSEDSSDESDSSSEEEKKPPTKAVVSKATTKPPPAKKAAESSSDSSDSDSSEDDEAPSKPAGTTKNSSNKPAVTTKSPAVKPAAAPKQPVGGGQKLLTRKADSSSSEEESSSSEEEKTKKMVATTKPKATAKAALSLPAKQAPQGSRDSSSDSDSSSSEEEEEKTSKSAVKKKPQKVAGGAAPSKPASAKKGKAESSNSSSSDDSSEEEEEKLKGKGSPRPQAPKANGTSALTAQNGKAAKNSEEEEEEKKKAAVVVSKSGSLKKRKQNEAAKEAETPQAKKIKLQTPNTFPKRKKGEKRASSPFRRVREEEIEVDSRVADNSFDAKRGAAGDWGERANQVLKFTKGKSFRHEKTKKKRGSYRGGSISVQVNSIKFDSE
inactive: [1] -0.074 | [2] -0.004 | [3] -0.082 | [4] -0.051 | [5] 0.018 | [6] -0.088 | [7] -0.032 | [8] 0.104 | [9] 0.143 | [10] -0.033

NEMP1 (UniProt O14524)
Sequence of UniProt O14524 (O14524 whole entry, looked up): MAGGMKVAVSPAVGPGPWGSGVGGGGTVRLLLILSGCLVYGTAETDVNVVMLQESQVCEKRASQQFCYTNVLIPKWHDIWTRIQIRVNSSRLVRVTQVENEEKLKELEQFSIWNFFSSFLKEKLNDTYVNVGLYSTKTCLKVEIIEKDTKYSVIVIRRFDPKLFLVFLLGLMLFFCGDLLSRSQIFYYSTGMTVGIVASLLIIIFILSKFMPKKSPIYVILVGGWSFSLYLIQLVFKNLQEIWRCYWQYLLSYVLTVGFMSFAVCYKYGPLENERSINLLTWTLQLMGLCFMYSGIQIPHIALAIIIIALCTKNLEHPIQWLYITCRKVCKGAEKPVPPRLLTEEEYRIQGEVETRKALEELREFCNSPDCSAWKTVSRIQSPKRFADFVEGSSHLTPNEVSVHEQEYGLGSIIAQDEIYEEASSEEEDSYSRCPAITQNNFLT
inactive: [1] -0.051 | [2] 0.037 | [3] 0.031 | [4] -0.022 | [5] -0.057 | [6] -0.084 | [7] -0.041 | [8] -0.001 | [9] -0.061 | [10] -0.034

NFATC2 (UniProt Q13469)
inactive: [1] -0.046 | [2] -0.079 | [3] -0.031 | [4] 0.018 | [5] 0.12 | [6] 0.038 | [7] 0.041 | [8] 0.086 | [9] 0.192 | [10] 0.107

MRPS22 (UniProt P82650)
inactive: [1] 0.041 | [2] -0.029 | [3] 0.022 | [4] -0.018 | [5] 0.092 | [6] -0.024 | [7] 0.037 | [8] 0.049 | [9] 0.032 | [10] -0.055

NCK1 (UniProt P16333)
inactive: [1] 0.166 | [2] -0.068 | [3] 0.208 | [4] 0.102 | [5] 0.12 | [6] 0.031 | [7] 0.116 | [8] 0.08 | [9] 0.211 | [10] 0.189

NQO1 (UniProt P15559)
Sequence of UniProt P15559 (P15559 whole entry, looked up): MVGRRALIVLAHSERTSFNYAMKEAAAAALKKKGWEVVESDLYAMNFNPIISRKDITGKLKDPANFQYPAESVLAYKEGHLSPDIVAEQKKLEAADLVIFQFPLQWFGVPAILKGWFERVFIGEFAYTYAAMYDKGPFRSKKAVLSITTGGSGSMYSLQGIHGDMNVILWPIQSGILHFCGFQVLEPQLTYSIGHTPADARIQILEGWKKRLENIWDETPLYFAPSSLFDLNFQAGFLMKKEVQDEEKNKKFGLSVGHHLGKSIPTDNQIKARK
inactive: [1] 0.075 | [2] -0.023 | [3] 0.032 | [4] 0.025 | [5] -0.049 | [6] 0.027 | [7] -0.007 | [8] 0.039 | [9] -0.01 | [10] 0.036

NEU1 (UniProt Q99519)
inactive: [1] 0.031 | [2] -0.048 | [3] 0.029 | [4] 0.118 | [5] 0.068 | [6] -0.002 | [7] -0.008 | [8] 0.057 | [9] 0.036 | [10] 0.059

OSTM1 (UniProt Q86WC4)
inactive: [1] -0.051 | [2] -0.047 | [3] 0 | [4] 0.056 | [5] -0.033 | [6] 0.017 | [7] 0.093 | [8] -0.03 | [9] 0.146 | [10] -0.023

MIS12 (UniProt Q9H081)
Sequence of UniProt Q9H081 (Q9H081 whole entry, looked up): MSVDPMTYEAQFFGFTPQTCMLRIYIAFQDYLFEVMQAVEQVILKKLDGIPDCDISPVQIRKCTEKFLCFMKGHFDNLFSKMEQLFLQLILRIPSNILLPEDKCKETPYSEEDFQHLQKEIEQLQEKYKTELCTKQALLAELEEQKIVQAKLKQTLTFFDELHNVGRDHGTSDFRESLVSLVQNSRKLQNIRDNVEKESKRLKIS
inactive: [1] -0.008 | [2] -0.141 | [3] -0.004 | [4] 0.044 | [5] 0.056 | [6] 0.074 | [7] -0.002 | [8] 0.023 | [9] 0.102 | [10] 0.049

MRPS15 (UniProt P82914)
inactive: [1] 0.04 | [2] -0.026 | [3] -0.017 | [4] -0.022 | [5] 0.058 | [6] -0.037 | [7] 0.062 | [8] 0.023 | [9] 0.027 | [10] 0.004

NUP98 (UniProt P52948)
inactive: [1] -0.042 | [2] 0.064 | [3] -0.003 | [4] 0.031 | [5] 0.061 | [6] 0.037 | [7] 0.068 | [8] 0.036 | [9] 0.081 | [10] 0.037

MTOR (UniProt P42345)
inactive: [1] -0.033 | [2] -0.05 | [3] 0.02 | [4] -0.006 | [5] 0.009 | [6] 0.024 | [7] 0.071 | [8] 0.008 | [9] 0.038 | [10] 0.059

PAFAH1B2 (UniProt P68402)
inactive: [1] 0.064 | [2] 0.005 | [3] -0.106 | [4] -0.046 | [5] -0.157 | [6] 0.083 | [7] -0.135 | [8] -0.355 | [9] 0.042 | [10] 0.046

NIPSNAP2 (UniProt O75323)
inactive: [1] 0.06 | [2] -0.044 | [3] 0.055 | [4] 0 | [5] -0.072 | [6] 0.06 | [7] 0.029 | [8] 0.007 | [9] -0.081 | [10] 0.019

NGLY1 (UniProt Q96IV0)
inactive: [1] -0.034 | [2] -0.039 | [3] 0.052 | [4] -0.016 | [5] 0.102 | [6] 0.009 | [7] 0.026 | [8] 0.016 | [9] 0.036 | [10] 0.024

OPA1 isoform 2 (UniProt O60313)
Sequence of UniProt O60313 (O60313 whole entry, looked up): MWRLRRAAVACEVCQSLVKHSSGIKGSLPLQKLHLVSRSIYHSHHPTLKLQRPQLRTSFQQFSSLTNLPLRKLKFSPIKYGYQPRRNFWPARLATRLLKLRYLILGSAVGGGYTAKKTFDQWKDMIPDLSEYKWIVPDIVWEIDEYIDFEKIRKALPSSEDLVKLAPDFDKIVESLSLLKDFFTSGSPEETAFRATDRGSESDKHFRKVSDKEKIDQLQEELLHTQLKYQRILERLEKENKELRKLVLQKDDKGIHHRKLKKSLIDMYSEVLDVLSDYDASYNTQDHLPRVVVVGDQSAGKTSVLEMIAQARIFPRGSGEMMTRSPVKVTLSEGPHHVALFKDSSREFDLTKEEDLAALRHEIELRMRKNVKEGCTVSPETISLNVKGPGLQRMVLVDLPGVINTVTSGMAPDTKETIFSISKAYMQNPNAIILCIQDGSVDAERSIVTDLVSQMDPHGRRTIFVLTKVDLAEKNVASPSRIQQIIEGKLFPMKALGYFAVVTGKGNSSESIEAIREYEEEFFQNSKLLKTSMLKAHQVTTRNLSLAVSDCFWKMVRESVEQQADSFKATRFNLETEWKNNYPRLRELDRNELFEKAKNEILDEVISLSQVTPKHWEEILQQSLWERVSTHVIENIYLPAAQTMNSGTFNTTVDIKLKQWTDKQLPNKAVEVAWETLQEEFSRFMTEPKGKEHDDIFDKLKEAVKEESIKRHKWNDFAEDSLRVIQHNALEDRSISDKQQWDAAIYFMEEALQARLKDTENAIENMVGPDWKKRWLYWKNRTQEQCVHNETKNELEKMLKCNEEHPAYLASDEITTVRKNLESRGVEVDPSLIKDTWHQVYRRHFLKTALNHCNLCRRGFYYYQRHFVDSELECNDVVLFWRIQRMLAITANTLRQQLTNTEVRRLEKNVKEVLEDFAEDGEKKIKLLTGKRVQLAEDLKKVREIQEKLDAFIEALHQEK
inactive: [1] 0.01 | [2] -0.064 | [3] 0.027 | [4] -0.003 | [5] -0.018 | [6] -0.001 | [7] 0.095 | [8] -0.002 | [9] 0.052 | [10] 0.045

NDUFB8 (UniProt O95169)
inactive: [1] 0.01 | [2] -0.068 | [3] 0.023 | [4] 0.024 | [5] 0.045 | [6] 0.099 | [7] -0.04 | [8] -0.025 | [9] -0.048 | [10] 0.023

OSBP (UniProt P22059)
Sequence of UniProt P22059 (P22059 whole entry, looked up): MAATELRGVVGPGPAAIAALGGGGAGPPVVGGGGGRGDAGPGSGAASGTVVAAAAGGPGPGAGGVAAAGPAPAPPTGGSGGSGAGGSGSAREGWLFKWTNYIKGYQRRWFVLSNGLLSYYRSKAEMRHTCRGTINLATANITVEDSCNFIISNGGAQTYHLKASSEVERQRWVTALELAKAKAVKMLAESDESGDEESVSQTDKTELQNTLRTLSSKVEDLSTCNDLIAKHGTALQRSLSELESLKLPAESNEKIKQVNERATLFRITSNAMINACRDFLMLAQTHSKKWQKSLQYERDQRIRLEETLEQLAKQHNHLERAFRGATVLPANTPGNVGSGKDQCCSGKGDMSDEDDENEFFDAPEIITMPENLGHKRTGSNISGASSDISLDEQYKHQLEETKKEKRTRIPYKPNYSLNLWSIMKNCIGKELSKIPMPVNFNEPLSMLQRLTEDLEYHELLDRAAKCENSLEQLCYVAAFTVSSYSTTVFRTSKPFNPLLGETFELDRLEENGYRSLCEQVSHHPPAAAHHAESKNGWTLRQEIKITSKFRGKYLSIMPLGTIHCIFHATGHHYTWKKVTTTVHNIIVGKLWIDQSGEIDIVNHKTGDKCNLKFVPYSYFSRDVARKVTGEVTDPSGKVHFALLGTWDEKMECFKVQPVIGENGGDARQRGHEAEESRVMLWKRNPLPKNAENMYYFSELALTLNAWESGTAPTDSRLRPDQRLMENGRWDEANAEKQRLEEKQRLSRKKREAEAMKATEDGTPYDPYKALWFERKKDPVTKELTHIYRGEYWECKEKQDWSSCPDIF
inactive: [1] 0.098 | [2] -0.011 | [3] -0.028 | [4] 0.022 | [5] -0.073 | [6] 0.015 | [7] 0.027 | [8] -0.003 | [9] -0.052 | [10] -0.001

NSMCE4A (UniProt Q9NXX6)
Sequence of UniProt Q9NXX6 (Q9NXX6 whole entry, looked up): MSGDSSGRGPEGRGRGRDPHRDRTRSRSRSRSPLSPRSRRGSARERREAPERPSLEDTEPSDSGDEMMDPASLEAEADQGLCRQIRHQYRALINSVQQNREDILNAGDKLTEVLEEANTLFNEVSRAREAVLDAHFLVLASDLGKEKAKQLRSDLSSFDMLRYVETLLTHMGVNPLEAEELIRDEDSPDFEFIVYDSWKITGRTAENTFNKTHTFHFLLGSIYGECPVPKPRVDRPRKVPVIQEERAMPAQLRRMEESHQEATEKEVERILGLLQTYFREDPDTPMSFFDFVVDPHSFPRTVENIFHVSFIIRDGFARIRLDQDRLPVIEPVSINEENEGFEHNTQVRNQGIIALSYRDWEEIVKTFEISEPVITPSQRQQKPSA
inactive: [1] 0 | [2] 0.022 | [3] -0.035 | [4] -0.053 | [5] 0.037 | [6] 0.088 | [7] -0.041 | [8] -0.016 | [9] -0.072 | [10] 0.196

OXA1L (UniProt Q15070)
inactive: [1] -0.013 | [2] 0.01 | [3] 0.02 | [4] 0.01 | [5] -0.021 | [6] 0.022 | [7] -0.013 | [8] -0.049 | [9] 0.003 | [10] -0.012

OAT (UniProt P04181)
Sequence of UniProt P04181 (P04181 whole entry, looked up): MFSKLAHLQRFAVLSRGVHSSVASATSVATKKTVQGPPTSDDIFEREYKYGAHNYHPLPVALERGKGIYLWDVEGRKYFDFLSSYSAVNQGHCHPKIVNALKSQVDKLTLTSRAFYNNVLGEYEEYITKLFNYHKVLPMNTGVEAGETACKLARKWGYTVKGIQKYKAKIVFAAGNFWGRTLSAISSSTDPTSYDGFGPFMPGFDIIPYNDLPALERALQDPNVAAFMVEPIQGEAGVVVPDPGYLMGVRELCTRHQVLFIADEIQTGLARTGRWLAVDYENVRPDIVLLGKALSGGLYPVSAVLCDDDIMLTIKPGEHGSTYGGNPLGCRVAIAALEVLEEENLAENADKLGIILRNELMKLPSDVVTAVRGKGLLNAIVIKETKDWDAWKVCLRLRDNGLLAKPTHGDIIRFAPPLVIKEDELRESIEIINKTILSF
inactive: [1] 0.087 | [2] 0.014 | [3] 0.02 | [4] 0.042 | [5] -0.01 | [6] 0.011 | [7] -0.023 | [8] -0.011 | [9] 0.045 | [10] 0.061

MRPS27 isoform 2 (UniProt Q92552)
inactive: [1] 0.037 | [2] -0.022 | [3] 0.006 | [4] 0.039 | [5] 0.151 | [6] 0.064 | [7] 0.035 | [8] 0.051 | [9] 0.055 | [10] -0.016

MRPS21 (UniProt P82921)
inactive: [1] 0.015 | [2] -0.059 | [3] 0.215 | [4] 0.107 | [5] 0.093 | [6] 0.079 | [7] 0.132 | [8] -0.018 | [9] -0.016 | [10] -0.156
